# LASV entry inh = Lassa virus entry inhibition; Potency, µM (series often up to 49.2 µM), for inactives: top-dose activity change, negative = inhibition, actives largely listed as inhibitors; 18,000 tested, 4.1% active; Lassa virus pseudotyped entry inhibition, cell-based qHTS; AID 720533
# Marburg entry = inhibitors of Marburg virus binding or entry into cells; 18,000 tested, 6.5% active; Marburg virus pseudotype entry/binding inhibition, cell-based; AID 720532; Potency, µM (titrated, usually from 49.2 µM), for the others: at the highest dose activity change, negative = inhibition, usual class: inhibitors
# Numbers without * were called inactive; ? = inconclusive; · = no result shown; ! = not confirmed by another sample; [ ] = remark or other dose. Shown are actives, neighbours in structure and some others; about 8.6% of the full set was active somewhere. Calls come from the whole dose curve; tested in HEK293 cells. % is set by controls: 0 for no effect and ±100 for the full control effect; potency is the fitted concentration of half-maximal effect.
SMILES,LASV entry inh,Marburg entry
COc1cc(C(=O)OC2C[C@H]3CC[C@@H](C2)N3C)ccc1O (some centres undefined),2.2%[17.8 µM],5.5%[17.8 µM]
Cc1ccc(C(=O)NC2CCCCC2)cc1-c1ccc(C(=O)NCC2CC2)cc1,·,-1.1%
O=S1(=O)C=CCN1C1CCCC1,8.4%,29.8%
Nc1nc(Cl)nc2c1ncn2[C@@H]1O[C@H](CO)[C@@H](O)[C@H]1O,31.6µM*!,?
CC[C@H](C)[C@@H]1NC(=O)[C@@H]2CSCCS(=O)(=O)N2C1=O,5.5%,19.3%
O=C(O)c1ccccc1Nc1cccc(OCc2ccc3ccccc3n2)c1,15.8µM*,?
FC(F)(F)c1ccc(-c2nc(-c3ccccc3)oc2Nc2ccc3ccccc3c2)cc1,·,31.9%[8.59 µM]
CN(C)CCCN1c2ccccc2Sc2ccc(Cl)cc21,?,15.8µM*
COC(=O)[C@@H]1CC[C@H](C)[C@@H](c2ccc(C)cc2)N1C(=O)c1ccc(C=NOC[C@H]2O[C@H](c3ccccc3)C=C[C@H]2Oc2ccc(OC)cc2)cc1,-22.2%[8.59 µM],-6.6%[8.59 µM]
COc1cccc([C@H]2Oc3ccc(OC)cc3C(=NO[C@H](C)c3cn([C@H](CO)Cc4ccccc4)nn3)[C@H]2O)c1,7.7%[8.59 µM],40.8%[8.59 µM]
CC(=O)C[C@@H](c1ccccc1)c1c(O)c2ccccc2oc1=O,-2.2%,-6.9%
COc1ccc(COC(=O)NN=C2C[C@@H](O)[C@@H](O)[C@@H]3[C@H]4C(=O)N(c5cccc(Oc6ccccc6)c5)C(=O)[C@@H]4CC[C@H]23)cc1,·,9.0%[8.59 µM]
CN(C)CCN1C(=O)c2ccccc2N(C)c2ccccc21,?,35.5µM*!
CN(C)Cc1ccccc1-c1nc(N2CCOCC2)c2ccccc2n1,-10.5%,17.8µM*
COc1ccc2c(c1)[nH]c1c(C)nccc12,4.4%,22.4µM*
COC(=O)C1=C(C)N(Cc2ccccc2)C(=NCCc2cccnc2)NC1c1ccc(Br)cc1 (centres undefined),-4.1%[8.59 µM],4.2%[8.59 µM]
C[C@H]1[C@H]2CC[C@H]3C4CC=C5C[C@@H](N(C)C)CC[C@]5(C)C4CC[C@]23CN1C (some centres undefined),-26.1%,11.2µM*
O=S(=O)(NCCNC/C=C/c1ccc(Br)cc1)c1cccc2cnccc12,-7.4%,12.6µM*
O=C1[C@H]2[C@@H]3[C@@H](O)[C@H](O)CC(=NOCc4ccccc4)[C@@H]3CC[C@H]2C(=O)N1Cc1ccc2c(c1)OCO2,8.5%[8.59 µM],-17.5%[8.59 µM]
C=CCOC(=O)C(C(C)=O)[C@@H](NC(=O)OC)c1cccc(F)c1 (some centres undefined),-5.3%[8.59 µM],12.5%[8.59 µM]
CC(C)Nc1oc(-c2ccccc2)nc1C=Cc1ccccc1,7.5%[8.59 µM],-31.4%[8.59 µM]
CC(=O)O[C@H]1C2[C@@H](OC(=O)Cc3ccccc3)[C@@H](C)C[C@]2(OC(C)=O)C(=O)/C(C)=C/[C@@H]2[C@H](CC[C@@]13CO3)C2(C)C (some centres undefined),-28.0%,?
Cc1cc2c(c(-c3cnccn3)c1)OC(CNC(=O)c1cc(Cl)ccc1F)C2 (centres undefined),-1.9%,25.1µM*
CC(=O)Oc1cc(-c2coc3cc(OC(C)=O)c(OC(C)=O)c(OC(C)=O)c3c2=O)cc(OC(C)=O)c1OC(C)=O,-4.9%,14.1µM*
CCC1OC(=O)C[C@@H](O)[C@H](C)[C@@H](O[C@@H]2O[C@H](C)C[C@H](N(C)C)[C@H]2O)[C@@H](CC=O)C[C@@H](C)C(=O)/C=C/[C@]2(C)OC2C1C (some centres undefined),25.1µM*,8.91µM*
SMILES,LASV entry inh,Marburg entry
CCN1C(=S)NC(c2cccc(F)c2)C(C(=O)OC)=C1C (centres undefined),7.3%[8.59 µM],20.3%[8.59 µM]
COC(=O)N[C@@H](c1cccc(C)c1)[C@]1(C(=O)OC)CCCC1=O,11.2%[8.59 µM],?
CCCCCCCc1cc2ccccc2c2c(C(=O)OC)c(C)c(C(=O)OC)n12,13.1%[8.59 µM],38.1%[8.59 µM]
C[C@@H]1N[S+](=O)([O-])c2c(F)cccc2O[C@H]1c1ccccc1,2.4%,9.9%
COC(=O)C1=C(C)N(Cc2ccccc2)C(=NCCCCO)NC1c1cccc(F)c1 (centres undefined),·,57.1%[8.59 µM]
CN1CCC(=C2c3ccccc3CCc3sccc32)CC1,22.4µM*!,11.2µM*
COc1ccccc1C=CC1=CC2(C)CC1(C)C(c1ccccc1OC)CC2=O (centres undefined),5.7%[8.59 µM],-29.1%[8.59 µM]
COC(=O)C1=C(C(=O)OC)[C@@H]2N(Cc3ccccc3)c3ccccc3[C@@]23C[C@@H](CO)N=C3N1,-9.6%[8.59 µM],-1.2%[8.59 µM]
NC1(C(=O)O)CC(C(=O)O)C1 (centres undefined),1.8%,29.6%
Cc1cc(OCCOCC[N+](C)(C)Cc2ccccc2)ccc1C(C)(C)CC(C)(C)C,25.1µM*,22.4µM*
COC[C@@H](O)[C@H]1OCc2ccccc2[C@@H]1C=Cc1ccccc1,-0.1%[8.59 µM],-36.8%[8.59 µM]
C=CC[C@](C)(O)c1ccccc1,0.75µM*!,-14.9%
C[C@H]1[C@H]2CC[C@H]3[C@@H]4CC=C5C[C@@H](N(C)C)CC[C@]5(C)[C@H]4CC[C@]23CN1C,-25.7%,3.16µM*
CCN1C(=O)c2ccccc2C1Nc1ccc(OCCN2CCCCC2)cc1 (centres undefined),-9.7%,-23.3%
NS(=O)(=O)c1ccc(N=Nc2c(O)[nH]c3ccc(-c4cnco4)cc23)cc1,?,36.4%
CC1=CC(=O)c2ccccc2C1=O,?,10µM*!
C=C(C)[C@]12C[C@@H](C)[C@@]34OC(Cc5ccccc5)(O[C@@H]1[C@@H]3C=C(COC(=O)Cc1cc(I)c(O)c(OC)c1)C[C@]1(O)C(=O)C(C)=C[C@@H]41)O2,17.8µM*,12.6µM*
CN(Cc1ccco1)Cc1cc(-c2ccnc3cc(Cl)ccc23)ccc1O,-14.3%,-13.8%
CN1CCC(=C2c3ccccc3CC(=O)c3sccc32)CC1,?,7.08µM*!
O=C1[C@H]2[C@@H]3[C@@H](O)[C@H](O)CC(=NOCc4ccccc4)[C@H]3CC[C@H]2C(=O)N1C1CCCCC1,1.1%[8.59 µM],-25.4%[8.59 µM]
C=CCN1[C@@H](CC(C)C)COc2c(Cl)cccc2S1(=O)=O,18.8%,-9.4%
COC(=O)[C@]12C[C@@H]3CCN(C(=O)N[C@@H]1c1ccccc1)[C@@]32C,·,75.7%[8.59 µM]

# Assay outcomes deposited in PubChem by National Center for Advancing Translational Sciences (NCATS).
